Experimental data taken from PubChem BioAssay (NCATS).
Where “and” joins values, the source holds several entries; their conditions need not be identical. Equal values may be shown once. Results filed as inconclusive are left out. Calls of active or inactive are those of the source. The call rests on the fitted dose curve; in most records, active means well fitted curve in the direction sought with a large enough effect; inconclusive means small, poorly fitted or top-dose-only effect, or another doubt; inactive means no such curve, though single readings can be large; an effect the other way counts as inactive or inconclusive.

Tests used:
CRL-7250 = normal cell line; test: Cytotoxic Profiling of Annotated Libraries Using Quantitative High-Throughput Screening (AID 1296008); details: Five cell lines viability, CellTiter-Glo ATP luminescence, 48-72 h; max response: stronger effect = lower value; further: nearly all actives have a fitted effect of over 60% in size; further: potency means the concentration at half of the fitted maximal effect; on max response: on the % scale 0 is the no-effect control and ±100 the full control effect
In short: (§1)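 Cytotoxicity was measured as CellTiter-Glo ATP luminescence, read after 10 min at room temperature. Compound treatment of the cells lasted 48 or 72 hr at 37 degrees Celsius in a qHTS format.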

HaCat [1] = test: as above; details: Five cell lines viability, CellTiter-Glo ATP luminescence, 48-72 h; max response: stronger effect = lower value
In short: as §1

KB-3-1 = test: as above; details: Five cell lines viability, CellTiter-Glo ATP luminescence, 48-72 h; max response: stronger effect = lower value
In short: as §1

MCC-13 = test: qHTS assay to identify novel small-molecules to repurpose for Merkel cell carcinoma treatment (AID 1296009); details: MCC and control cell lines, CellTiter-Glo viability, 72 h; series mostly up to 46 µM; further: nearly all actives have a fitted effect of over 60% in size; further: potency means the concentration at half of the fitted maximal effect
In short: (§2)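 72 hr, 37 degree celsius; NPC 8-pt / MIPE 11-pt dose response; compound pinned in DMSO; CellTiter-Glo, 10 min RT, luminescence; normalized to no-cell and DMSO controls.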

MCC-26 = test: as above; details: MCC and control cell lines, CellTiter-Glo viability, 72 h; series mostly up to 46 µM
In short: as §2

MKL-1 = test: as above; details: MCC and control cell lines, CellTiter-Glo viability, 72 h; series mostly up to 46 µM
In short: as §2

NIH3T3 [2] = test: Cytotoxic Profiling of Annotated Libraries Using Quantitative High-Throughput Screening (AID 1296008); details: Five cell lines viability, CellTiter-Glo ATP luminescence, 48-72 h; max response: stronger effect = lower value; further: nearly all actives have a fitted effect of over 60% in size; further: potency means the concentration at half of the fitted maximal effect; on max response: on the % scale 0 is the no-effect control and ±100 the full control effect
In short: as §1

NIH3T3 [3] = test: qHTS assay to identify novel small-molecules to repurpose for Merkel cell carcinoma treatment (AID 1296009); details: MCC and control cell lines, CellTiter-Glo viability, 72 h; series mostly up to 44.8 µM; further: nearly all actives have a fitted effect of over 60% in size; further: potency means the concentration at half of the fitted maximal effect
In short: as §2

WaGa = test: as above; details: MCC and control cell lines, CellTiter-Glo viability, 72 h; series mostly up to 46 µM
In short: as §2

MKL-2 = test: as above; details: MCC and control cell lines, CellTiter-Glo viability, 72 h; series mostly up to 46 µM
In short: as §2

UISO = test: as above; details: MCC and control cell lines, CellTiter-Glo viability, 72 h; series mostly up to 46 µM
In short: as §2

TAB113 = test: qHTS profiling for inhibitors of Plasmodium falciparum proliferation (AID 504749); details: P. falciparum in erythrocytes, SYBR Green DNA, 72 h; series mostly up to 28.7 µM
In short: (§3)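 Infected RBCs, 0.3% parasitemia/2.5% Hct final; cpd 72 h, 37 C, 5% CO2; lysis buffer with saponin/triton/SYBR Green I, o/n RT dark; FI 485/535; norm. to artemisinin (0.29 uM) and DMSO.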

TAB165 = test: as above; details: P. falciparum in erythrocytes, SYBR Green DNA, 72 h; series mostly up to 28.7 µM
In short: as §3

W2 = test: as above; details: P. falciparum in erythrocytes, SYBR Green DNA, 72 h; series mostly up to 28.7 µM
In short: as §3

CAOV3 = test: Primary qHTS to identify gynecologic anti-cancer compounds using libraries of approved drugs and bioactive compounds (AID 1345084); details: Gynecologic cancer cell panel viability, ATPlite luminescence, 48 h; series mostly up to 57.5 µM; further: nearly all actives have a fitted effect of over 55% in size; further: potency means the concentration at half of the fitted maximal effect
In short: (§4)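 Cytotoxicity screen measuring ATP content by luciferase luminescence. Each compound is applied at five concentrations for 48 h at 37 C with 5% CO2.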

CASKI = test: as above; details: Gynecologic cancer cell panel viability, ATPlite luminescence, 48 h; series mostly up to 57.5 µM
In short: as §4

HACAT [4] = test: qHTS assay to identify novel small-molecules to repurpose for Merkel cell carcinoma treatment (AID 1296009); details: MCC and control cell lines, CellTiter-Glo viability, 72 h; at 44.8 µM (top of the series) unless noted; further: nearly all actives have a fitted effect of over 60% in size; further: potency means the concentration at half of the fitted maximal effect
In short: as §2

C33A = test: Primary qHTS to identify gynecologic anti-cancer compounds using libraries of approved drugs and bioactive compounds (AID 1345084); details: Gynecologic cancer cell panel viability, ATPlite luminescence, 48 h; series mostly up to 57.5 µM; further: nearly all actives have a fitted effect of over 55% in size; further: potency means the concentration at half of the fitted maximal effect
In short: as §4

Oc1ccc(C=Cc2cc(O)cc(O)c2)cc1
inactive: max response (CRL-7250) -12.2% | max response (HaCat [1]) -24.3% | max response (KB-3-1) -2.23% | Potency (MCC-13) | Potency (MCC-26) | Potency (MKL-1)

CC(=O)O[C@]1(C(C)=O)CC[C@H]2[C@@H]3C=C(Cl)C4=CC(=O)[C@@H]5C[C@H]5[C@]4(C)[C@@H]3CC[C@@]21C
inactive: outcome (CRL-7250) | max response (HaCat [1]) -0.438% | outcome (KB-3-1) | outcome (NIH3T3 [2]) | Potency (MCC-13) | Potency (MCC-26) | Potency (MKL-1) | Potency (NIH3T3 [3]) | Potency (WaGa)

C[C@@H]1CC=CC=CC=CC=C[C@@H](O[C@@H]2O[C@H](C)[C@@H](O)[C@H](N)[C@H]2O)C[C@@H]2O[C@](O)(C[C@@H](O)C[C@@H]3O[C@@H]3C=CC(=O)O1)C[C@H](O)[C@@H]2C(=O)O
inactive: max response (CRL-7250) -2.36% | max response (HaCat [1]) -1.58% | max response (NIH3T3 [2]) 4.91% | Potency (MCC-13) | Potency (MCC-26) | Potency (MKL-1) | Potency (MKL-2) | Potency (UISO) | Potency (WaGa)

C#CCN(C)CC1=Cc2ccccc2Oc2ccccc21
inactive: max response (CRL-7250) -16.4% | max response (KB-3-1) -4.88% | max response (NIH3T3 [2]) -28.1% | Potency (MCC-13) | Potency (MCC-26) | Potency (MKL-1) | Potency (MKL-2) | Potency (WaGa)

CN1CC(=O)N2C(Cc3c([nH]c4ccccc34)[C@H]2c2ccc3c(c2)OCO3)C1=O (stereo partly specified)
inactive: Potency (TAB113) | Potency (TAB165) | Potency (W2) | max response (CRL-7250) -5.59% | max response (HaCat [1]) 4.52% | max response (KB-3-1) -12.7% | Potency (MCC-13) | Potency (MCC-26) | Potency (MKL-1) | Potency (MKL-2) | Potency (UISO) | Potency (WaGa)

Fc1ccc(CNc2ncnc3ccc(F)cc23)cc1
inactive: max response (HaCat [1]) -29% | max response (NIH3T3 [2]) -22.4% | Potency (MCC-13) | Potency (MCC-26) | Potency (MKL-2) | Potency (CAOV3) | Potency (CASKI)
active: Potency (CRL-7250) 4.69 µM and 4.61 µM

CN(C)CCOc1ccc(C(=C(CCCl)c2ccccc2)c2ccccc2)cc1
inactive: max response (CRL-7250) -7.14% | max response (HaCat [1]) -3.54% | max response (KB-3-1) 7.38% | outcome (NIH3T3 [2]) | Potency (MCC-13) | Potency (MCC-26) | Potency (MKL-1) | Potency (MKL-2) | Potency (NIH3T3 [3]) | Potency (UISO) | Potency (WaGa)

CCCCC[C@H](O)C=C[C@H]1[C@H](O)CC(=O)[C@H]1CCCCCCC(=O)O
inactive: max response (CRL-7250) -0.21% | max response (HaCat [1]) -1.7% | max response (KB-3-1) -2.88% | max response (NIH3T3 [2]) -0.203% | Potency (MCC-13) | Potency (MCC-26) | Potency (MKL-1)

NCc1c[nH]c(=S)n1[C@H]1CCc2c(F)cc(F)cc2C1
active: Potency (CRL-7250) 16.6 µM | Potency (MKL-2) 20.9 µM
inactive: outcome (HaCat [1]) | outcome (HACAT [4]) | Potency (MCC-13) | Potency (MCC-26)

Cc1nc(NC(=O)N2CCC[C@@H]2C(N)=O)sc1-c1csc(C(C)(C)C)n1
inactive: Potency (MCC-13) | Potency (MKL-1) | Potency (MKL-2)
active: Potency (CRL-7250) 1.32 µM | Potency (HaCat [1]) 1.87 µM | Potency (KB-3-1) 13.2 µM | Potency (NIH3T3 [2]) 4.69 µM

C#C[C@]1(O)CC[C@H]2[C@H]3CCc4cc(OC)ccc4[C@H]3CC[C@@]21C
inactive: max response (CRL-7250) -5.04% | max response (HaCat [1]) 0.906% | max response (KB-3-1) -15.5% | max response (NIH3T3 [2]) 2.86% | Potency (MCC-13) | Potency (MCC-26) | Potency (MKL-1) | Potency (MKL-2) | Potency (UISO) | Potency (WaGa)

Cc1cc(CS(=O)(=O)c2ccccc2)cc(OCc2ccc(CN3CCC[C@H]3CO)cc2)c1
active: Potency (CRL-7250) 1.32 µM | Potency (HaCat [1]) 1.48 µM | Potency (KB-3-1) 3.72 µM | Potency (NIH3T3 [2]) 2.96 µM
inactive: Potency (MCC-13) | Potency (MCC-26) | Potency (MKL-1) | Potency (MKL-2) | Potency (UISO) | Potency (WaGa)

C[C@@H](N)c1ccc(C(=O)Nc2ccnc3[nH]ccc23)cc1
inactive: max response (CRL-7250) -24.2% | Potency (MCC-26) | Potency (MKL-1) | Potency (MKL-2)
active: Potency (HaCat [1]) 18.4 µM | Potency (NIH3T3 [2]) 23.5 µM and 16.4 µM

CCCCCOC(=O)Nc1nc(=O)n([C@@H]2O[C@H](C)[C@@H](O)C2O)cc1F (stereo partly specified)
inactive: max response (CRL-7250) 0.279% | max response (HaCat [1]) -7.75% | max response (KB-3-1) -1.34% | max response (NIH3T3 [2]) 2.26% | Potency (MCC-13) | Potency (MCC-26) | Potency (MKL-1) | Potency (MKL-2) | Potency (UISO) | Potency (WaGa)

O=C1NC(=O)C(c2cnc3ccccn23)=C1c1cn2c3c(cccc13)CN(C(=O)N1CCOCC1)CC2
inactive: max response (HaCat [1]) -40.4% | max response (NIH3T3 [2]) -24.9% | Potency (MKL-1) | Potency (MKL-2) | Potency (C33A)
active: Potency (CRL-7250) 0.0166 µM | Potency (CASKI) 3.16 µM

CC(C)Oc1cc(Nc2nc(N[C@@H](C)c3ccc(F)cn3)ncc2Cl)[nH]n1
active: Potency (CRL-7250) 2.64 µM | Potency (KB-3-1) 10.5 µM | Potency (NIH3T3 [2]) 5.26 µM | Potency (MCC-26) 14.8 µM
inactive: max response (HaCat [1]) -29.2% | Potency (MKL-1) | Potency (MKL-2)

O=C(O)c1nc(=O)[nH]c(=O)[nH]1
inactive: Potency (TAB113) | Potency (TAB165) | Potency (W2) | max response (CRL-7250) 1.07% | max response (HaCat [1]) 1.83% | max response (KB-3-1) 13.7% and 2.52% | max response (NIH3T3 [2]) 0.163% | Potency (MCC-13) | Potency (MCC-26) | Potency (MKL-1) | Potency (MKL-2) | Potency (UISO) | Potency (WaGa)
